Screen size: about 360,000 compounds; about 4,600 (1.3%) were called active. This is one part of a sample in which actives are shown more often than they occur. Unmarked numbers belong to inactive results.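 The calls were made as follows: active = percent inhibition above its own plate's cutoff, namely the mean of that plate's compound wells plus 3 SD; inactive = the rest.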

For this experiment, the target named is Muscarinic acetylcholine receptor M1 (Homo sapiens) (UniProt P11229). Description: human M1 muscarinic receptor antagonists, primary screen, CHO-K1 cells, Fluo-8 calcium fluorescence, 1536-well (AID 588852).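 Also: peak over basal fluorescence ratio during 140 s after agonist addition; 0% = ACh EC80 plus DMSO and 100% = DMSO alone without agonist.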 Particulars: CHO-K1 hM1, Fluo-8 calcium fluorescence, ACh EC80 antagonist; at 3 µM; active compounds read high.
Sequence of Muscarinic acetylcholine receptor M1 (Homo sapiens) (P11229 whole entry, looked up): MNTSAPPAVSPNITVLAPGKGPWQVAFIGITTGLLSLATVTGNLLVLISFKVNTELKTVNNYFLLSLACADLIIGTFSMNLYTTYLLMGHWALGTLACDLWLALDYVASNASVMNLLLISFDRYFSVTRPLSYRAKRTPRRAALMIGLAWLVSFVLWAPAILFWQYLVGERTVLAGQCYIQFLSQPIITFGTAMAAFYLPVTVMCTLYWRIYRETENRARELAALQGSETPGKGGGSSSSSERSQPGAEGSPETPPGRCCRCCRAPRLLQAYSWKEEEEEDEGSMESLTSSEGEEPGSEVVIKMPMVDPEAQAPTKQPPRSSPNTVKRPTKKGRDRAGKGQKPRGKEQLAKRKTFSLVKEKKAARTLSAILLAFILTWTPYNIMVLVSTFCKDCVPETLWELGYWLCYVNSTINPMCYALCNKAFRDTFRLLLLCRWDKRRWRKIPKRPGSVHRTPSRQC
By inhibition is commonly meant the change of the read-out against control, counted positive when it falls. In the case of `CCCC[N+]1(C)C2CC(OC(=O)C(CO)c3ccccc3)CC1C1OC12` (stereo not given), the inhibition is 85.3% (active). On to `O=C(COc1ccc2ccccc2c1)N1CCN(Cc2ccncc2)CC1`, for which the inhibition is 14.5%. For the compound `NC(=O)Nc1cccc(C(F)(F)F)c1`, the inhibition was -7.02%. The result for `COC1C(O)C(C)OC(OC2CCC3(C=O)C(CCC4C3CCC3(C)C(C5=CC(=O)OC5)CCC43O)C2)C1O` (stereo not given) reads -8.54%. As for `CC(C)(C)[C@]1(O)C[C@@H]2OC(=O)C[C@@]23C(=O)O[C@@H]2OC(=O)[C@H](O)[C@]213`, the figure is -3.8%; as for `COc1ccc(-c2nc(CS(=O)CC(=O)N3CCC4(CC3)OCCO4)c(C)o2)cc1` (stereo not given), -12.6%. On to `O=C(Cc1ccccc1)N1CCN(C2CCCCCC2)CC1`, for which the inhibition is -0.63%. As to `CSc1ccc(C(=O)C2CCCN(Cc3ccn[nH]3)C2)cc1` (stereo not given), the inhibition is 62.7% (active).

As to `COC(=O)C1=C(c2ccc(-c3ccccc3)c(F)c2)C[C@@H]2CC[C@H]1N2C(=O)NCc1ccc(F)cc1`, the inhibition was 1.14%.

Consider `CC(=O)NCC1=C(c2ccc3ccccc3c2)C[C@@H]2CC[C@H]1N2Cc1ccco1`, for which the inhibition is -9.51%.

`COc1cccc(C(=O)N2C[C@H]3C[C@@H](C2)c2cccc(=O)n2C3)c1`: the inhibition was -17.6%.

Regarding `CCOC(=O)CNC(=O)N1Cc2cc(N3CCCCC3)ccc2-n2nncc2C1`, the inhibition is -0.57%.

With `COc1cccc(CN2CCCC(C(=O)c3ccccc3SC)C2)c1O` (stereo not given), the inhibition is 23.3%.

For the compound `COC(=O)C1=C(c2cccc(OCc3ccccc3)c2)C[C@@H]2CC[C@H]1N2C(=O)NNCc1ccccc1`, the inhibition was 18.8%. The result for `CC(=NCc1ccc2c(c1)OCO2)c1c(O)[nH]c(=O)[nH]c1=O` reads -24.2%.

For the compound `CSc1nc2ccc(C)cc2c(=O)n1-c1cccnc1`, the inhibition is -6.09%. As for `Clc1ccc2nc3c(c(-c4ccccc4)c2c1)CNCC3`, the inhibition was 5.52%.

As for `COC(=O)C(c1ccccc1)N1CCCCCC1` (stereo not given), the inhibition is -0.1%. As for `COc1ccc(C2NCc3ccc4c(c3-n3cccc32)OCO4)cc1OC` (stereo not given), the figure is -9.71%; as for `CC(C)Oc1cccc(C(=O)C2CCCN(C3CCOCC3)C2)c1` (stereo not given), 62.5% (active). Consider `O=C(c1cc2nc(-c3ccccc3)cc(-c3ccccc3)n2n1)N1CCC2(CC1)OCCO2`, for which the inhibition was -31%. The result for `O=c1[nH]c2ccccc2n1C1CCN(C(c2ccnc3ccccc23)c2nnnn2Cc2ccccc2)CC1` (stereo not given) reads 4.78%.

Turning to `CSCCC(c1nnnn1C(C)(C)C)N1CCC(n2c(=O)[nH]c3ccccc32)CC1` (stereo not given), the inhibition was -5.89%. As for `CC(C)Nc1nc(Cl)nc(NC(C)C)n1`, the figure is -4.88%; as for `CCn1cc(CN2CCCC(C(=O)c3cccc(C(F)(F)F)c3)C2)cn1` (stereo not given), 30.8%; as for `O=C(OCCN1CCOCC1)C1(c2ccccc2)CCCC1`, 35.5% (active). As for `Cc1cc(OCc2cc(C(=O)O)oc2C)c2c3c(c(=O)oc2c1)CCCC3`, the figure is -3.16%; as for `O=C(Nc1cccc(OC(=O)N2CCCCC2)c1)N1CCOCC1`, 12.4%; as for `Cc1cc(=O)oc2c(C)c(OCC(=O)N3CCN(Cc4ccc5c(c4)OCO5)CC3)ccc12`, -1.03%. The result for `COc1ccc(C(=O)C2CCCN(Cc3ccc(C)s3)C2)cc1OC` (stereo not given) reads 52.6% (active); that for `CCOc1ccc(CN(CCCl)CCCl)cc1C(=O)OC`, -7.91%. As for `O=C(N/N=C/c1c(O)n(C2CC2)c(=S)[nH]c1=O)c1ccccc1`, the inhibition is -8.31%. As to `COc1cccc(C(c2nnnn2-c2ccc3c(c2)OCCO3)N2CCC3(CC2)C(=O)NCN3c2ccccc2)c1OC` (stereo not given), the inhibition was -16.2%.

With `CCOc1cccc(=NC2CCCCC2)c2c(C)[nH]c(C)c12`, the inhibition is -4.64%. Turning to `c1ccc(C(CN2CCCCC2)c2ccccc2)cc1`, the inhibition is 50% (active). As for `CCOC(=O)C1(c2ccccc2)CCN(CC(O)c2ccc(NC(C)=O)cc2)CC1` (stereo not given), the figure is -8.72%; as for `CCCCC(=O)N/N=C/c1c(O)n(CC)c(=S)n(CC)c1=O`, -7.53%. In the case of `CC[N+]1(C)CCCC(OC(=O)C(O)(c2ccccc2)c2ccccc2)C1` (stereo not given), the inhibition is 97.3% (active). For `Cc1nn(Cc2ccccc2Cl)c(Cl)c1C(=O)OC(C(=O)NC(N)=O)C(C)C` (stereo not given), the inhibition is -7.79%. As to `c1ccc(CCN2CCC3(CC2)OCCO3)cc1`, the inhibition is -10%. In the case of `O=c1[nH]c2ccccc2n1C1CCN(C(c2ccccc2)c2nnnn2Cc2ccccc2)CC1` (stereo not given), the inhibition was -3.28%. The result for `CCOC(=O)C1(Cc2ccc(Cl)cc2)CCN(C(C)CCn2cccn2)CC1` (stereo not given) reads 22.2%; that for `Cc1ccsc1C(=O)C1CCCN(Cc2ccc(O)cc2)C1` (stereo not given), 7.02%. The result for `O=C(NC1CCCCC1)N1Cc2cc(N3CCCCC3)ccc2-n2nncc2C1` reads 6.05%; that for `Cc1ccc(CN2CCCC(C(=O)c3ccc4c(c3)OCO4)C2)cc1C` (stereo not given), 84.4% (active). The result for `COc1cc(C(=O)N2Cc3ccc(Br)cc3-n3nncc3C2)cc(OC)c1OC` reads 1.07%; that for `C=CCN1C(=O)NC(=O)/C(=C/c2ccc(OCC(=O)Nc3ccc(C)cc3)cc2)C1=O`, -8.3%; that for `COC(=O)C1=C(c2ccccc2)C[C@@H]2CC[C@H]1N2C(=O)N1CCCCC1`, -1.18%. As for `CC12CCC3C(CCC4CC(=O)CCC43C)C1CC(=NO)C2=O` (stereo not given), the inhibition is -2.57%. Regarding `CC(CC(C#N)(c1ccccc1)c1ccccc1)N1CCCCC1` (stereo not given), the inhibition is 75.2% (active). As for `CCCCCCCCCCCCn1ccc(=N)cc1`, the figure is 89.2% (active); as for `Cc1ccc2c(c1)C1CN(C)CCC1N2C(=O)Cn1nnc(-c2ccccc2F)n1` (stereo not given), 5.84%.

Turning to `CC1CCCCN1Cc1cccnc1` (stereo not given), the inhibition was 3.5%. `CCOC(=O)C1SC2(C(F)(F)C(F)F)CC1(O)c1c(c(OC)c3occc3c1OC)O2` (stereo not given): the inhibition was 46.3% (active). As for `COC(=O)C1=C(c2ccccc2OCc2ccccc2)C[C@@H]2CC[C@H]1N2C(=O)NCc1ccc(OC)cc1`, the figure is 18.3%; as for `CC(C(=O)Nc1ccc(Cl)cc1Cl)N1CC=C(c2ccccc2)CC1` (stereo not given), 18.7%; as for `OC(CNC1CCCCC1)c1ccccc1` (stereo not given), -2.05%. For the compound `CC1CCCN1CCC(C(N)=O)(c1ccccc1)c1ccccc1` (stereo not given), the inhibition was 98.5% (active). `CCN(CC)P(=O)(Oc1cccc(C)c1)N(CC)CC`: the inhibition was -22.1%. As for `COC(=O)CN1C(=O)C2(C(C(=O)OC)=C(N)Oc3ccccc32)C2=C1CC(C)(C)CC2=O` (stereo not given), the figure is -6.88%. In the case of `S=C(NCCc1ccccc1)N1Cc2cc(N3CCOCC3)ccc2-n2nncc2C1`, the inhibition is -7.43%.

In the case of `CCOP(=O)(OCC)C(NC(=O)NC)C(N)=O` (stereo not given), the inhibition was -7.67%. As for `COc1ccc(-n2nnnc2C(c2cccc3ccccc23)N2CCC(n3c(=O)[nH]c4ccccc43)CC2)cc1` (stereo not given), the inhibition was 103% (active). The result for `CC1(C)C(c2ccccc2)=NC(c2cccnc2)=[N+]1[O-]` reads -21%; that for `Cn1c(O)c(C(=Nc2ccc(F)cc2)c2ccccc2)c(=O)n(C)c1=O`, -7.87%.

Values taken from PubChem BioAssay AID588852 (The Scripps Research Institute Molecular Screening Center, 2011).
